Bioassay records (PubChem)
Rows were chosen to be rich in hits. Some 8.8% of all compounds tested hit in one or more screens of this group.
KB-3-1 cytotox: qHTS assay for MDR1-selective chemotherapeutics: Primary screen using the parental adenocarcinoma cell KB-3-1; Potency, µM (top dose mostly 46.1 µM), most hits filed as cytotoxic; KB-3-1 viability, CellTiter-Glo ATP luminescence, 72 h; hit rate 1.4% among 400,000; AID 1347075, 2019; note: nearly all actives have a fitted effect of over 60% in size
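Parental KB-3-1 viability, qHTS format: 72 h compound exposure, 37 °C; CellTiter-Glo; media-only wells and DMSO plates as controls; concentration-effect fits on corrected data.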
IL-1B inflam inh: qHTS for Inhibitors of Inflammasome Signaling: IL-1-beta AlphaLISA Primary Screen | THP-1 LPS/ATP IL-1B secretion, AlphaLISA, 16 h; stronger effect = lower value | activity change, % at 57.5 µM | hit rate 4.7% among 360,000; in the data active = activity change below about -50%; inconclusive = mostly about -30% to -49%
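THP-1 cells pretreated 1 hr with compounds (up to 57.5 uM final), then stimulated with LPS (250 ng/mL final) plus ATP (1.25 mM final); secreted IL-1B measured by AlphaLISA after 16 hr, decreased signal indicating inhibition.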
HT1080NT lethal: qHTS for induction of synthetic lethality in tumor cells producing 2HG: qHTS for the HT-1080-NT fibrosarcoma cell line | AID 686970, 2013 | Potency, µM (titrated, usually from 46.1 µM), hits mostly cytotoxic | hit rate 1.6% among 360,000 | HT-1080-NT fibrosarcoma viability, CellTiter-Glo ATP luminescence, 48 h;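 note: NT is the 2HG producing partner of a matched IDH1 knockdown line; nearly all actives have a fitted effect of over 55% in size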
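A 48-hour cytotoxicity screen used HT-1080-NT cells plated 2 hours before compound delivery. ATP-based CellTiter-Glo luminescence measured viability, normalized to DMSO and no-cell controls.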
KB-V1 MDR tox: qHTS assay for MDR1-selective chemotherapeutics: Primary screen using the drug-selected MDR subline cells KB-V1; hit rate 3.4% among 400,000; KB-V1 MDR cells viability, CellTiter-Glo, 72 h; Potency, µM (series often up to 46.1 µM), most hits filed as cytotoxic; AID 1347076, 2019; note: nearly all actives have a fitted effect of over 60% in size
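Drug-selected KB-V1 cells, grown in DMEM lacking phenol red with 10% FBS, receive compound titrations; after three days at 37 degrees C, surviving cell ATP is quantified by CellTiter-Glo luminescence and responses normalized and curve-fitted.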
HT1080 IDH1KD tx: qHTS for induction of synthetic lethality in tumor cells producing 2HG: qHTS for the HT-1080-IDH1KD cell line; HT-1080 IDH1 knockdown viability, ATP luminescence, 48 h; Potency, µM (titrated, usually from 46.1 µM), usual class: cytotoxic; hit rate 2% among 360,000; AID 686971, 2013
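Luminescent ATP read-out (CellTiter-Glo, 10 min at room temperature) after 48 h compound exposure at 37 °C gave viability of IDH1-knockdown HT-1080 cells. Activity was normalised to DMSO and cell-free wells, then fitted as concentration-response curves.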
A number is an active result; . = inactive; ? = inconclusive; / = no result given; [ ] = dose if it differs, or a comment. Unless noted, calls come from the whole dose curve; as a rule, active = well fitted curve in the direction sought with a large enough effect; inconclusive = small, poorly fitted or top-dose-only effect, or another doubt; inactive = no such curve, though single readings can be large; an effect the other way counts as inactive or inconclusive.

SMILES | KB-3-1 cytotox | IL-1B inflam inh | HT1080NT lethal | KB-V1 MDR tox | HT1080 IDH1KD tx
FC(F)Sc1ccc(NC(=S)NCC2CCCCC2)cc1 | ? | -92 | ? | . | ?
CCc1ccccc1NC(=O)c1cccc(N2C(=O)C3C4CCC(C4)C3C2=O)c1 (configuration not stated) | . | . | . | . | .
COc1ccccc1NS(=O)(=O)c1cc(N2Cc3ccccc3C2=N)ccc1N1CCOCC1 | . | -96 | . | ? | ?
CN1CCN(C(c2ccc(Br)cc2)c2cc(Cl)c3cccnc3c2O)CC1 (configuration not stated) | ? | -106 | ? | . | ?
Cc1cc(C)c2cc(C)c3nnc(SCC(=O)NCc4ccc5c(c4)OCO5)n3c2c1 | . | -58.6 | . | 2.31µM | .
Clc1ccc(N=c2ssnc2Cl)cc1 | 21µM | -85 | . | 21µM | .
CC(C)OCCCNC(=O)c1ccc2c(c1)NC(=O)c1ccccc1S2 | . | . | . | ? | ?
Cc1ccc(N(CC(=O)NC(C)(C)C)C(=O)CNC(=O)c2cccs2)c(C)c1 | ? | . | . | . | .
COc1ccc(/C=C/C(=O)OCC(=O)NC2CCCC2)c(OC)c1 | . | . | . | . | .
CC1CCCCN1CCCNC(=O)C1CCN(c2nnc(-n3cccc3)s2)CC1 (configuration not stated) | . | ? | . | . | .
O=C(N/N=C/c1c(O)n(-c2ccccc2Cl)c(=O)c2ccccc12)c1cccnc1 | . | . | 6.5µM | ? | 9.2µM
CCCC(NCC(O)COc1ccc(-c2ccccc2)cc1)c1ccccc1 (configuration not stated) | ? | -77 | . | ? | 13µM
C[C@H]1CN([C@@H](C)CO)C(=O)Cc2cc(NC(=O)CCN3CCOCC3)ccc2O[C@@H]1CN(C)Cc1ccc(Oc2ccccc2)cc1 | . | . | . | . | .
COc1ccc(NC(=O)c2cccc(Oc3ccc([N+](=O)[O-])cc3Cl)c2)cc1 | ? | . | ? | ? | ?
COc1cc(/C=N/n2c(-c3ccccc3)n[nH]c2=S)ccc1O | . | . | . | . | .
Cc1sc2ncnc(N3CCN(S(=O)(=O)c4ccc(C(C)(C)C)cc4)CC3)c2c1C | 21µM | . | . | . | .
Clc1ccc2[nH]cc(-c3nnnn3-c3ccccc3)c2c1 | 18µM | . | ? | 16µM | ?
Cc1ccccc1CNC(=O)C(=O)NCC(c1ccco1)S(=O)(=O)c1cccs1 (configuration not stated) | . | / | / | . | /
CN(CC(=O)NCc1ccc(F)cc1)CC(=O)Nc1ccc(Cl)c(C(F)(F)F)c1 | ? | -69.1 | ? | . | ?
Cc1cc(Cl)ccc1OCc1cn2cccnc2n1 | . | . | . | . | .
COc1ccc(C(=O)C(CN2CCOCC2)c2ccccc2)cc1F (configuration not stated) | ? | -101.2 | ? | ? | 11.6µM
CCOC(=O)C1=C(CSCc2ccccc2)NC(=O)NC1c1cc(C)ccc1C (configuration not stated) | . | -51 | ? | 9.2µM | ?
C=CCN(CC=C)C(=O)C(=O)c1cc(C)n(-c2ccc([N+](=O)[O-])cc2)c1C | . | . | . | 7.3µM | .
COc1ccc(-c2cc(-c3ccccc3)nc(N)n2)c(O)c1 | ? | ? | . | 20.6µM | ?
O=C(NCCCCCCNC(=O)OCc1ccccc1)OCc1ccccc1 | . | . | . | . | .
SMILES | KB-3-1 cytotox | IL-1B inflam inh | HT1080NT lethal | KB-V1 MDR tox | HT1080 IDH1KD tx
COc1ccc(S(=O)(=O)c2nnn(-c3cc(Cl)c(OC)cc3OC)c2C)cc1 | . | / | / | . | /
CN1CCc2c(sc(NC(=O)c3ccc(S(=O)(=O)N4CCCCCC4)cc3)c2C(N)=O)C1 | . | -96 | 23µM | 21µM | 21µM
Cc1cc(S(=O)(=O)Nc2c(C)nn(C)c2C)c(Cl)cc1Cl | ? | / | . | 18µM | .
Cc1ccc2nc(-c3cccc(SC4CCCCC4)c3)c(NC3CCCCC3)n2c1 | . | . | . | . | .
O=C(CNC(=S)N(Cc1ccccc1)Cc1cccs1)NCc1ccc(F)cc1 | . | -71.3 | . | ? | .
CCOc1ccccc1NC(=O)CSc1nc(-c2cccs2)cc(C(F)(F)F)n1 | . | / | / | . | /
COc1cc(S(=O)(=O)N2CCN3CCCC3C2)ccc1-n1cnnn1 (configuration not stated) | . | . | . | . | .
COc1ccc(N/C=C/C(=O)c2ccc(OC)c(OC)c2)cc1 | . | . | ? | ? | ?
OC[C@@H]1CN(Cc2cccnc2)C[C@H](n2cnc3c(N4CCN(c5ccccc5)CC4)ncnc32)O1 | . | -79.4 | . | . | .
COc1cc2c3nc4n(c(=O)c3n(CC(=O)NCC3CCCO3)c2cc1OC)CCS4 (configuration not stated) | . | . | . | . | .
COc1ccc(NC(=O)Cn2c(=O)oc3cc(S(=O)(=O)NCc4ccccc4)ccc32)c(OC)c1 | ? | / | / | . | /
CSc1ccccc1NS(=O)(=O)c1ccc2c(c1)OCCO2 | . | . | . | 20.6µM | .
COc1ccc(-n2nc(C(=O)Nc3ccc(C(C)=O)cc3)nc2-c2ccccc2)cc1 | ? | / | / | . | /
COc1ccc(-c2cncc3nccn23)cc1OC | . | . | . | . | .
COc1cc(CNc2ccc(O)cc2)cc(Br)c1OCc1ccccc1F | . | . | ? | . | ?
COc1cc(C2C(C#N)=C(N)N(c3cccnc3)C3=C2C(=O)CCC3)ccc1O (configuration not stated) | . | -59.1 | . | . | .
CCC(NC(=O)c1ccccc1O)c1ccccc1 (configuration not stated) | . | . | . | 16µM | .
Cc1ccc(S(=O)(=O)NCCC2=CCCCC2)cc1 | . | . | . | . | .
OC[C@@H]1CN(Cc2ccc3c(c2)OCO3)C[C@H](n2cnc3c(NCc4ccc(F)cc4)ncnc32)O1 | . | . | . | . | .
Cc1cc(C)cc(C(=O)C[n+]2cccc(Br)c2)c1 | . | / | / | . | /
Cc1cc(C)c2c(=O)nc(SCc3ccccc3C)n(C3CC3)c2n1 | . | / | / | . | /
O=C(Cn1c2[n+](c3ccc(C(F)(F)F)cc31)CCCCC2)Nc1ccc(Br)cc1 | . | . | . | . | .
Cc1ccc2[nH]c3c(c2c1)CC/C(=C/c1ccccc1)C3=O | . | . | . | 13µM | .
CN(C)c1ccc(/C=C(\C#N)c2ccccc2)cc1 | ? | . | 11.6µM | ? | 10.3µM
N[C@@H](Cc1ccc(O)c(O)c1)C(=O)O | . | -107 | . | . | .
CCOC(=O)N1CCN(C(=O)c2cnn3c(C)c(Cc4ccc(C)cc4)c(C)nc23)CC1 | . | . | . | 3.7µM | .
